# ATXN2 expr inh: inhibitors of ATXN2 expression | HEK-293 ATXN2-luciferase reporter, luminescence, 24 h | AID 1745845 | Potency, µM (highest dose often 57 µM), inactives show at the highest dose activity change, negative = inhibition, hits mostly inhibitors | 0.72% of 360,000 active; note: % is set by controls: 0 for no effect and ±100 for the full control effect; nearly all actives have a fitted effect of over 55% in size
#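 ATXN2-luciferase reporter cells (luciferase flanked by upstream and downstream ATXN2 gene portions) were treated 24 h at 37 °C with compounds at up to 57 uM. SteadyGlo luminescence gave expression; GF-AFC fluorescence gave viability.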
# HepG2 viability: kills HepG2 cells in TGF-b inhibitor counter-screen; HepG2 CAGA-GFP viability, ATP luminescence, 18 h; Potency, µM (top dose mostly 46.1 µM), for inactives: at the top dose activity change, negative = cytotoxicity, actives largely listed as cytotoxic; 0.76% of 410,000 active; AID 588856
#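 CellTiter-Glo luminescence gave cytotoxicity after 18 hours at 37 degrees C. The cells were HepG2 CAGA-GFP in 1% FBS DMEM, stimulated with 500 pg/mL TGF-beta after compound addition. %Activity was normalised to no-cell wells (complete cell-killing) and DMSO (no toxicity), and curves were fitted and classified.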
# S2 tox: reduces viability in counter-screen for ATXN expression inhibitors; Potency, µM (series often up to 56.7 µM), most hits filed as cytotoxic; 0.49% of 400,000 active; S2 cells (HEK-293 line with an ATXN2-luciferase reporter) viability, CellTiter-Fluor protease fluorescence, 24 h; note: nearly all actives have a fitted effect of over 40% in size
# TGFb inhibitor: TGF-b pathway inhibition; 1.2% of 410,000 active; AID 588855; HepG2 CAGA-GFP TGF-b/SMAD3 reporter, GFP fluorescence, 18 h; TGF-beta stimulated, 500 pg/mL final; Potency, µM (titrated, usually from 46.1 µM), for the others: at the top dose activity, negative = inhibition, hits mostly inhibitors; note: % is set by controls: 0 for no effect and ±100 for the full control effect; nearly all actives have a fitted effect of over 65% in size
#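 First, reporter cells (HEPG2 CAGA-GFP) rested 2 h at 37 degrees C. Next, compounds were pinned in and TGF-beta added to 500 pg/mL final. After 18 h, GFP was imaged per cell and summed per well.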
# KB-3-1 tox: kills parental KB-3-1 adenocarcinoma cells | Potency, µM (series often up to 46.1 µM), actives largely listed as cytotoxic | 1.4% of 400,000 active | KB-3-1 viability, CellTiter-Glo ATP luminescence, 72 h; note: % is set by controls: 0 for no effect and ±100 for the full control effect; nearly all actives have a fitted effect of over 60% in size
#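 72 h, 37 °C compound treatment of KB-3-1 parental cells; CellTiter-Glo added, 10 min, luminescence read. Data corrected against DMSO-only plates and normalized before curve fitting.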
# KB-V1 MDR tox: kills drug-selected multidrug resistant KB-V1 cells. AID 1347076. KB-V1 MDR cells viability, CellTiter-Glo, 72 h. 3.4% of 400,000 active. Potency, µM (highest dose often 46.1 µM), actives largely listed as cytotoxic; note: % is set by controls: 0 for no effect and ±100 for the full control effect; nearly all actives have a fitted effect of over 60% in size
#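 Cytotoxicity via CellTiter-Glo luminescence after 72 h compound exposure at 37 degrees C. Cells: drug-selected KB-V1 line, DMEM phenol-red free plus 10% FBS. Compounds tested at multiple concentrations; normalized data fitted to concentration-effect curves.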
# * marks the source's active call; other numbers are inactive results; i = inactive; ? = inconclusive; nt = no result given; ! = repeats disagree; [ ] = dose if it differs, or a comment. This is a sample that favours compounds with a hit; in the whole collection about 5.9% have one here. Calls come from the whole dose curve; as a rule, active = well fitted curve in the direction sought with a large enough effect; inconclusive = small, poorly fitted or top-dose-only effect, or another doubt; inactive = no such curve, though single readings can be large; an effect the other way counts as inactive or inconclusive. Potency is the fitted concentration of half-maximal effect.
SMILES,ATXN2 expr inh,HepG2 viability,S2 tox,TGFb inhibitor,KB-3-1 tox,KB-V1 MDR tox
CCCC(=O)Nc1nc2c(s1)CC(C(C)(C)C)CC2 (centres undefined),57%,-29%,i,18%,i,i
Cc1cc(C)cc(NC(=O)C(c2ccccc2)N2CCN(CC(=O)NC3CC3)CC2)c1 (centres undefined),0%,-18%,i,?,i,16µM*
O=C1C(Cc2ccccc2)C(c2ccccc2)N1c1ccccc1 (centres undefined),3%,-8%,i,-15%,21µM*,18µM*
O=C(Nc1ccc2c(c1)OCO2)c1cc(C2CCCCN2S(=O)(=O)Cc2ccccc2)on1 (centres undefined),63%,-6%,?,-8%,i,i
COc1ccc(CCNC(=O)c2nnn(-c3cccc(C)c3)c2N)cc1OC,-5%,-1%,i,-17%,i,9.2µM*
CCc1ccccc1NC(=O)Cn1c(=O)n(CC(=O)NCCc2ccccc2)c(=O)c2ccccc21,-7%,-6%,i,2%,i,i
CCN1CCCC1CNCc1cccc(OC)c1OCc1ccc(F)cc1 (centres undefined),6%,-19%,i,0%,i,12µM*
CCOC(=O)N1CCN(C(=O)c2cc(-c3ccc(OCC)cc3)nc3ccccc23)CC1,6%,-24%,?,-11%,4.6µM*,2.3µM*
OC(c1ccc2c(c1)CN(Cc1c[nH]c3ccccc13)CCO2)c1ccccn1 (centres undefined),nt,nt,i,nt,nt,nt
O=C1C=C(N2CCCCC2)c2ccccc2C1=O,30µM*,-103%,nt,2.8µM*,12µM*,10µM*
Cc1ccc(C(=O)NCCc2csc(-c3cccnc3)n2)cc1,-1%,-6%,?,3%,i,i
CC1CC(C)CN(C(=O)Cn2c(-c3nonc3N)nc3ccccc32)C1 (centres undefined),5%,3%,i,-2%,i,i
Cc1cc(C)n2nc(N)c(N=Nc3ccccc3)c2n1,12%,-24%,i,3%,i,?
CC(NC(=O)c1cnn2c1NC(=C1CC1)C=C2C(F)F)c1ccncc1 (centres undefined),nt,-3%,nt,-3%,?,i
COc1ccccc1CNC(=O)COC(=O)c1cc(S(=O)(=O)N2CCOCC2)ccc1Cl,-4%,0%,i,-12%,i,i
CC(C)(C)c1ccc(C(=O)CCCCl)cc1,59%,nt,i,nt,nt,nt
CN(C)S(=O)(=O)N1CCC(Oc2ccc(C(=O)NC3Cc4ccccc4C3)cc2)CC1,nt,-30%,i,?,?,?
Cc1cccc(Cn2c(SCc3ccc(C(=O)N4CCCCCC4)cc3)nc3ccncc32)c1,nt,-38%,nt,13µM*,nt,nt
CCOc1ccccc1N1CCN(C(=O)Cc2ccc(S(=O)(=O)N3CCOCC3)s2)CC1,-10%,-47%,i,-28%,i,23µM*
C=C1CCC[C@]2(C)C[C@H]3OC(=O)C(CNC(C)CCCC(C)C)[C@H]3CC12 (some centres undefined),?,-46%,?,11µM*,i,?
O=C(NCc1ccccc1Cl)C1CCCN1C(=O)NC1CCCCC1 (centres undefined),-9%,3%,i,3%,i,i
CN1N/C(=C\c2ccccc2)N=C2C(=O)N(C)C(=O)N=C21,nt,1.1µM*,nt,-109%,i,i
Cc1ccc(Cl)cc1NC1=C/C(=N\S(=O)(=O)c2cccs2)c2ccccc2C1=O,2.8µM*,3.5µM*!,11µM*,4µM*,3.3µM*!,9.2µM*!
Cc1ccc(C)c(N2CCN(C(=O)Cc3ccc(-n4c(=O)[nH]c5ccsc5c4=O)cc3)CC2)c1,-10%,-44%,i,0%,i,i
NS(=O)(=O)c1ccc(N=Nc2nc3[nH]cnc(=S)c3[nH]2)cc1,nt,-42%,nt,?,1.2µM*,1.2µM*
SMILES,ATXN2 expr inh,HepG2 viability,S2 tox,TGFb inhibitor,KB-3-1 tox,KB-V1 MDR tox
CCOC(=O)c1ccc(NC(=O)c2nc(SC(C)C)ncc2Cl)cc1,-24%,-24%,i,-19%,i,i
CCNC(=S)N/N=C1\CCCCc2ccccc21,5%,8%,i,-4%,i,16µM*
CN1CCN(c2nc(-c3ccccn3)nc3ccccc23)CC1,?,-46%,?,12%,i,23µM*
CSc1nnc(-c2sc3cc(C(F)(F)F)cnc3c2-c2ccccc2)n1C,-14%,-3%,i,-54%,6.5µM*,3.7µM*
CCc1c(C)nc2ncnn2c1Nc1ccc(C)cc1,-3%,-1%,i,-9%,i,i
Cc1cccc(C(=O)Nc2sc3c(c2C(=O)O)CCCC3)c1,33%,-24%,?,0%,6.5µM*!,7.3µM*!
Cc1onc(-c2ccccc2)c1C(=O)N[C@@H]1C(=O)N2[C@@H](C(=O)O)C(C)(C)S[C@@H]12,5%,nt,i,nt,nt,nt
c1ccc2c(C3=NNC(=NC4CC4)SC3)c[nH]c2c1,18µM*,8%,i,3%,i,i
O=C(Cn1cc(S(=O)(=O)Cc2cccc(Cl)c2)c2ccccc21)NCc1ccccc1Cl,nt,-45%,nt,?,i,i
c1ccc(-c2noc(-c3cccnc3NCc3ccco3)n2)cc1,241%,-9%,i,5%,i,i
CC1CCN(C(=O)CSc2nnc(NC(=O)Nc3ccccc3)s2)CC1,nt,-27%,nt,?,nt,nt
CCC(O)CNC(=O)c1cnn(-c2ncc3c(n2)-c2ccccc2CCC3)c1C1CC1 (centres undefined),nt,nt,i,nt,nt,nt
COc1cc(C(=O)Oc2cccc(Nc3ncnc4ccccc34)c2)cc(OC)c1OC,?,-23%,?,?,i,?
Cc1cc[n+](CCC2CCCCC2)c2ccccc12,nt,-31%,nt,?,2.1µM*,i
CN(C)c1ccc(/C=C/c2nc3ccccc3s2)cc1,?,-69%,nt,13µM*!,16µM*!,13µM*!
CCCCNC(=O)CO/N=C(\C)c1cc2ccccc2o1,16%,-3%,i,?,i,16µM*
COc1ccccc1/C=C/C1(C(=O)NC2CCCC2)CC(=O)N1c1ccc(C)cc1 (centres undefined),?,-13%,?,?,21µM*,2.9µM*
CCc1nc2c(OCc3ccc(Cl)cc3Cl)cccn2c1N(C)C(=O)c1ccccc1F,?,-61%,?,?,?,?
